Measured values published in PubChem BioAssay AID493056 (National Center for Advancing Translational Sciences (NCATS), 2011).
Out of some 360,000 compounds screened, about 2,400 (0.67%) were called active. Rule as the data show it: active = enhancement above about 30%; inactive = the rest. The sample as a whole holds a higher share of actives than the screen did.

Biological target: Thyrotropin-releasing hormone receptor (Homo sapiens) (UniProt P34981)
Experiment: qHTS for Small Molecule Agonists and Allosteric Enhancers of Human TRH Receptor: Primary Screen for Enhancers; also: 0% is about no effect
Settings: TRHR cells, fluo-8 calcium fluorescence, EC20 TRH enhancement; at 2 µM; hits give high values
Method in brief: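 Enhancer read-out: after compound pinning and an initial kinetic agonist-mode read, an EC20 of TRH (10 nM final) was injected and fluo-8 calcium signal (Ex 480/Em 530) followed at 1 s/cycle for 100 cycles in TRHR-expressing cells.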

Thyrotropin-releasing hormone receptor (Homo sapiens), sequence (P34981 whole entry, looked up): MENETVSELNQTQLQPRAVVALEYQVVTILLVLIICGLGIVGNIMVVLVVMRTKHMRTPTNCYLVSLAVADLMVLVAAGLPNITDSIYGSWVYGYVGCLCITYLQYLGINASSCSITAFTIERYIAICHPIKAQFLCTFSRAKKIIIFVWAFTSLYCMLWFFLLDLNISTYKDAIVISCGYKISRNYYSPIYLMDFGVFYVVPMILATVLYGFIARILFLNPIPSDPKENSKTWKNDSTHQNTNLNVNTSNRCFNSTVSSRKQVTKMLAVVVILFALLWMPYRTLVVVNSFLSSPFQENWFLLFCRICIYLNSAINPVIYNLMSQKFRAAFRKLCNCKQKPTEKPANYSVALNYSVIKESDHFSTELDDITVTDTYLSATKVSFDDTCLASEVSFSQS

Row | SMILES | enhancement
1 | CC(=O)c1ccc(N2CCN(c3nc4c(S(=O)(=O)c5ccccc5)nnn4c4ccc(Cl)cc34)CC2)cc1 | 1.21% (inactive)
2 | Cc1ccc(CN(C(=O)COc2ccc(Cl)cc2C)C2CCS(=O)(=O)C2)o1 (configuration not stated) | 1.47% (inactive)
3 | COc1cccc(C2/C(=C(/O)c3ccncc3)C(=O)C(=O)N2CCCN(C)C)c1 (configuration not stated) | 5.69% (inactive)
4 | O=C(Nc1ccccc1N1CCN(C(=O)c2ccccc2)CC1)c1ccco1 | 7.38% (inactive)
5 | CN(C(=O)CSc1nnc(Nc2ccccc2)s1)C1CCS(=O)(=O)C1 (configuration not stated) | 51.4% (active)
6 | Cc1cc(C)cc(NS(=O)(=O)c2ccc(-c3cc(C)no3)s2)c1 | -5.49% (inactive)
7 | COc1cccc(C(=O)NC2CCN(C#N)CC2)c1 | -0.807% (inactive)
8 | CCOc1cccc2cc(-c3cn4c(n3)sc3cc(C)ccc34)c(=O)oc12 | -0.977% (inactive)
9 | CCOc1ccc(C(NC(=O)c2cc(OC)c(OC)c(OC)c2)c2cc(Cl)c3cccnc3c2O)cc1 (configuration not stated) | 8.01% (inactive)
10 | O=C(NC1CCCCC1)c1ccc(Cn2c(SCc3ccccc3)nc3cccnc32)cc1 | 7.91% (inactive)
11 | CCCN(CCC)CCNC(=O)c1ccc2c(c1)NC(=O)C(CS(=O)(=O)Cc1cccc(Br)c1)N2 (configuration not stated) | 5.05% (inactive)
12 | CCC(C)NC(=O)c1ccc(N2CCC3(CC2)OCCO3)c([N+](=O)[O-])c1 (configuration not stated) | -9.06% (inactive)
13 | CCC(=O)N1c2ccccc2CC1C(=O)N1CCN(c2ccccc2)CC1 (configuration not stated) | -2.98% (inactive)
14 | C1=C(N2CCOCC2)/C(=C/c2nc3ccccc3[nH]2)CC1 | 3.98% (inactive)
15 | Cc1cccc(-n2c(=O)c3c(c4cc(C)ccc4n3C)n(CC(=O)Nc3ccccc3Cl)c2=O)c1 | -2.31% (inactive)
16 | CCCCNC(=O)C1CCCN(c2nnc(C)c3c(C)n(-c4ccc(Cl)cc4)nc23)C1 (configuration not stated) | -2.23% (inactive)
17 | O=C(CNC(=O)c1ccc(Cl)cc1Cl)NCC(=O)Nc1ccccc1N1CCOCC1 | 31.1% (active)
18 | O=C(COC(=O)c1ccccc1Br)Nc1nnc(-c2ccccc2)o1 | 32.2% (active)
19 | COC(=O)c1ccccc1NC(=O)c1ccc2c(=O)n3c(nc2c1)CCCCC3 | 1.88% (inactive)

Row | SMILES | enhancement
20 | CSc1ccc(S(=O)(=O)N2CCC(C(=O)NCc3ccncc3)CC2)cc1 | 0.598% (inactive)
21 | COc1cc(OC)c(NC(=O)Cc2ccc(-n3c(C)nc4cccnc43)cc2)cc1Cl | 9.81% (inactive)
22 | O=c1[nH]oc(O)c1-c1ncc(C(F)(F)F)cc1Cl | 0.0064% (inactive)
23 | COc1ccc(CCNC(=O)C2CCCN(Cc3nc(-c4cccc(Cl)c4)oc3C)C2)cc1OC (configuration not stated) | -8.38% (inactive)
24 | CCOc1cc(CN2CCCC(CO)(Cc3ccc(F)cc3F)C2)ccc1OC (configuration not stated) | 45.4% (active)
25 | Cc1ccc(Cn2ncc3c4sc(C)cc4n(C)c3c2=O)c(C)c1 | 4.39% (inactive)
26 | O=C(NC1C2CC3CC(C2)CC1C3)c1ccc(N2CCNCC2)c([N+](=O)[O-])c1 (configuration not stated) | 2.28% (inactive)
27 | Cn1c(=O)c2c(SCC(=O)NCC3CCCO3)nc(-c3ccccc3F)nc2n(C)c1=O (configuration not stated) | -1.86% (inactive)
28 | Cc1cc(Br)ccc1NC(=S)NC1CCCC1 | 36% (active)
29 | CN(C(=O)CSc1nnc(NC(=O)Nc2ccccc2)s1)c1ccccc1 | -6.25% (inactive)
30 | O=C(COc1ccc(S(=O)(=O)N2CCCCC2)cc1)NCc1ccccn1 | 36.9% (active)
31 | O=C(CC12CC3CC(CC(C3)C1)C2)NCc1ccco1 | -4.28% (inactive)
32 | O=C(NCc1cccs1)c1ccc(Br)o1 | -3.47% (inactive)
33 | COc1ccccc1-c1nnc(SCC(N)=O)o1 | 0.976% (inactive)
34 | CCc1ccc(-n2nc(C)c3c(C)cc(=O)n(CC(=O)Nc4ccc(F)cc4C)c32)cc1 | 6.58% (inactive)
35 | CCc1ccc(S(=O)(=O)Nc2ccc(C)c(NS(C)(=O)=O)c2)cc1 | 2.33% (inactive)
36 | O=c1o[nH]c(-c2ccccc2)c1N=Nc1c(F)cccc1Cl | 45.6% (active)
37 | Cc1ccc(C(=O)Nc2c(C(=O)NC(C)(C)C)oc3ccccc23)cc1 | 6.66% (inactive)
38 | Cc1ccc(S(=O)(=O)N(CC(=O)Nc2ccc(Cl)cc2Cl)c2ccccc2C)cc1 | -0.851% (inactive)

Row | SMILES | enhancement
39 | Cc1c(CN2CCC(CO)(CCOc3ccccc3)CC2)[nH]c2ccc(Cl)cc12 | 35.6% (active)
40 | Cc1nc2sc(C)c(C)n2c(=O)c1S(=O)(=O)NCCc1ccc(Cl)cc1 | 2.98% (inactive)
41 | CCOc1cc(C2C(C(=O)Nc3ccc(OC)cc3)=C(C)Nc3nc(SC)nn32)ccc1O (configuration not stated) | -5.28% (inactive)
42 | CCn1nc(C)c(CNC(=O)C2CCC(=O)N(Cc3cccc(F)c3)C2)c1C (configuration not stated) | 31.7% (active)
43 | Cc1cn(C)c(CC(=O)NCc2ccccc2)c1C(=O)O | -2.62% (inactive)
44 | O=C(Cn1c(=O)nc(-c2ccccc2)c2cc(Cl)ccc21)NCc1ccc(Cl)cc1 | 10.8% (inactive)
45 | Cc1cc(C)cc(NC(=O)Cn2nc(N3CCN(c4ccccc4)CC3)ccc2=O)c1 | -3.13% (inactive)
46 | O=C1NC(c2cc3c(cc2Cl)OCO3)Oc2ccccc21 (configuration not stated) | 5.25% (inactive)
47 | Cc1ccccc1-c1nc2cc(NC(=O)c3cccc(OCCC(C)C)c3)ccc2o1 | -6.29% (inactive)
48 | CCC(=O)Nc1c(C(=O)N2CCN(c3ccc(F)cc3)CC2)oc2ccccc12 | -8.72% (inactive)
49 | Cc1ccc(OC(=O)CSc2nnc(-c3cccs3)o2)cc1 | -4.22% (inactive)
50 | CC(C)C(=O)N1CCN(c2nc(-c3ccccc3)c3c(c2C#N)CC(C)(C)OC3)CC1 | -1.59% (inactive)
51 | COc1ccc(OC)c(NC(=O)Cn2c(=O)n(Cc3ccccc3)c(=O)c3ccccc32)c1 | -7.19% (inactive)
52 | CCOc1ccc(-n2c(SCC(=O)NCc3ccccc3)nc3n[nH]c(C)c3c2=N)cc1 | -5.76% (inactive)
53 | C[N+](C)(C)CCNC(=O)c1cc[n+](Cc2ccccc2)c(/C=N/O)c1 | 40.4% (active)
54 | COc1ccc(OCc2n[nH]c(=S)n2N)cc1 | 41.1% (active)
55 | CCn1c(CN2CCC(C)CC2)nc2cc(NC(=O)c3ccccc3[N+](=O)[O-])ccc21 | 3.72% (inactive)
56 | O=C(Nc1n[nH]c(C(F)(F)F)n1)c1cccs1 | -3.09% (inactive)
57 | Cc1nnc(N2CCCC(C(=O)NCCN(C)C)C2)c2nn(-c3ccccc3)c(C)c12 (configuration not stated) | 1.94% (inactive)
